Values joined by “and” are separate entries in the source; they are usually repeats but may differ in a detail not shown here. Equal entries are not always repeated. The panel holds about 79,000 compounds, 15% with a hit somewhere; the sample as a whole holds those more often. Some compounds were tested as several samples or in several runs, with calls that do not always agree. Active and inactive are the calls of the source. Rule as the data show it: active = growth inhibition above about 70%; inactive = the rest.
Key:
[1] = NCI Yeast Anticancer Drug Screen. Data for the rad52 strain (AID 147);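 also: 0% = growth of vehicle-treated control cultures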; settings: S. cerevisiae rad52 mutant growth inhibition, stronger effect = higher value
In short: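 Inhibition of yeast growth, referenced to vehicle controls, was the measured output for a strain with defective DNA damage repair.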

[2] = NCI Yeast Anticancer Drug Screen. Data for the wt1 strain (AID 149);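 also: 0% = growth of vehicle-treated wt1 cultures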; settings: S. cerevisiae wt1 strain (SPY 50644) growth inhibition, stronger effect = higher value
In short: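 Measured: growth of wt1 yeast under compound versus vehicle treatment, reported as inhibition.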

[3] = NCI Yeast Anticancer Drug Screen. Data for the rad50EPP+ strain (AID 151);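 also: 0% = growth of vehicle-treated control cultures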; settings: S. cerevisiae rad50 mutant strain, stronger effect = higher value
In short: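 Genetically defined yeast (rad50EPP+, DNA damage repair alteration) is grown with compound, and inhibition of growth is expressed relative to vehicle-treated controls.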

[4] = NCI Yeast Anticancer Drug Screen. Data for the mgt1 strain (AID 153); settings: S. cerevisiae mgt1 mutant growth inhibition, stronger effect = higher value
In short: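 In the mgt1 strain, test compounds were added and growth inhibition was determined relative to vehicle-treated controls.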

[5] = NCI Yeast Anticancer Drug Screen. Data for the rad50 strain (AID 155);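 also: 0% = growth of vehicle-only cultures of the same strain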; settings: S. cerevisiae rad50 strain growth inhibition, stronger effect = higher value
In short: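 Growth of the mutant yeast was measured after compound exposure and referenced to vehicle-treated cultures.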

[6] = NCI Yeast Anticancer Drug Screen. Data for the mec2-1 strain (AID 157); settings: S. cerevisiae mec2-1 strain, stronger effect = higher value
In short: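 Each compound was tested on mec2-1 yeast, a strain altered in DNA damage repair or cell cycle control. Growth inhibition is reported relative to vehicle.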

[7] = NCI Yeast Anticancer Drug Screen. Data for the rad14 strain (AID 159);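 also: 0% = growth of vehicle-treated control cultures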; settings: S. cerevisiae rad14 strain growth inhibition, stronger effect = higher value
In short: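 Here, inhibition of yeast growth was measured after compound exposure, using a strain with a genetic defect in DNA damage repair and vehicle-treated cultures as the reference.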

[8] = NCI Yeast Anticancer Drug Screen. Data for the sgs1 mgt1 strain (AID 161);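 also: 0% = growth of cultures given vehicle only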; settings: S. cerevisiae sgs1 mgt1 strain, stronger effect = higher value
In short: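 Inhibition of yeast growth, normalised to vehicle-treated controls, is reported for a strain bearing genetic alterations in DNA damage repair.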

[9] = NCI Yeast Anticancer Drug Screen. Data for the CLN2oe strain (AID 163);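 also: 0% = growth of vehicle-only control cultures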; settings: S. cerevisiae CLN2oe strain, stronger effect = higher value
In short: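 First, the altered yeast strain was treated with each compound; second, its growth was measured; finally, inhibition was derived by comparison with vehicle controls.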

[10] = NCI Yeast Anticancer Drug Screen. Data for the cln2 rad14 strain (AID 165);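 also: 0% = growth equal to vehicle treated cultures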; settings: S. cerevisiae cln2 rad14 strain, stronger effect = higher value
In short: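 Test compounds were added to cln2 rad14 yeast cultures; inhibition of growth was then determined by comparison with vehicle treatment.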

[11] = NCI Yeast Anticancer Drug Screen. Data for the bub3 strain (AID 167); settings: S. cerevisiae bub3 mutant strain, stronger effect = higher value
In short: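 Whole-cell yeast assay. The mutant strain was incubated with compounds, and growth inhibition was determined by comparison with vehicle-treated cells.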

[12] = NCI Yeast Anticancer Drug Screen. Data for the wt2 strain (AID 169);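 also: 0% = growth of vehicle-treated yeast cultures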; settings: S. cerevisiae wt2 strain growth inhibition, stronger effect = higher value
In short: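 The panel's yeast strains carry defined changes in DNA repair or cell cycle genes. Each strain is grown with compound, and growth loss is scored relative to vehicle.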

[13] = NCI Yeast Anticancer Drug Screen. Data for the mlh1 strain (AID 171);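 also: 0% = growth of vehicle-treated control cultures of the same strain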; settings: S. cerevisiae mlh1 strain growth inhibition, stronger effect = higher value
In short: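 Inhibition values reflect reduced yeast growth in the presence of compound, referenced to vehicle controls, using a strain chosen for its alteration in DNA repair or cell cycle control.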

[14] = NCI Yeast Anticancer Drug Screen. Data for the sgs1 strain (AID 173);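 also: 0% = growth of vehicle-only control cultures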; settings: S. cerevisiae sgs1 mutant, stronger effect = higher value
In short: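 Vehicle-treated cultures served as reference for growth inhibition of a yeast strain altered in DNA damage repair or cell cycle control after compound exposure.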

[15] = NCI Yeast Anticancer Drug Screen. Data for the mlh1 rad18 strain (AID 175); settings: S. cerevisiae mlh1 rad18 strain growth inhibition, stronger effect = higher value
In short: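 Inhibition values reflect reduced growth of mutant yeast versus vehicle-treated controls following compound exposure; the mutations affect DNA damage repair.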

[16] = NCI Yeast Anticancer Drug Screen. Data for the rad18 strain (AID 177); settings: S. cerevisiae rad18 mutant growth inhibition, stronger effect = higher value
In short: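 Steps: expose repair-mutant yeast to compound; measure growth; express as inhibition relative to vehicle control.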

[17] = at 5.0 µM (retest, dose inferred, filed as 0.5)
[18] = at 50.0 µM (retest, dose inferred, filed as 5.0)

Measured: growth inhibition

O=C1Nc2ccccc2/C1=C/c1ccccc1
-40.7% (inactive) and 70.8% (active): [10]; at 50.0 µM
63.5% (inactive) and 96.8% (active): [15]; at 50.0 µM
active: [1]; at 100.0 µM 80% | [4]; at 100.0 µM 71% | [5]; at 50.0 µM 81.6% and 98% | [5]; at 100.0 µM 82% | [7]; at 100.0 µM 73% | [12]; at 100.0 µM 88% | [13]; at 100.0 µM 81% | [14]; at 100.0 µM 84% | [16]; at 100.0 µM 86%
inactive: [1]; at 1.2 µM -2% | [1]; at 3.7 µM -1% | [1]; at 11.0 µM 7% | [1]; at 33.0 µM 37% | [2]; at 1.2 µM -1% | [2]; at 3.7 µM -2% | [2]; at 11.0 µM 0% | [2]; at 33.0 µM 6% | [2]; at 100.0 µM 34% | [3]; at 1.2 µM 0% | [3]; at 3.7 µM 1% | [3]; at 11.0 µM 10% | [3]; at 33.0 µM 35% | [3]; at 100.0 µM 53% | [4]; at 1.2 µM -6% | [4]; at 3.7 µM -22% | [4]; at 11.0 µM -8% | [4]; at 33.0 µM 17% | [5]; at 1.2 µM -3% | [5]; at 3.7 µM 1% | [5]; [17] -113% and -24% | [5]; at 11.0 µM 3% | [5]; at 33.0 µM 39% | [5]; [18] -9% and 10% | [6]; at 1.2 µM -3% | [6]; at 3.7 µM -5% | [6]; [17] -53% and -11% | [6]; at 11.0 µM -8% | [6]; at 33.0 µM 4% | [6]; [18] -56% and 30% | [6]; at 100.0 µM 51% | [7]; at 1.2 µM -4% | [7]; at 3.7 µM 6% | [7]; at 11.0 µM -2% | [7]; at 33.0 µM 14% | [8]; [17] -69% and -10% | [8]; [18] -52% and 29% | [9]; at 1.2 µM -9% | [9]; at 3.7 µM -9% | [9]; at 11.0 µM -12% | [9]; at 33.0 µM -1% | [9]; at 100.0 µM 17% | [10]; [17] -67% and -49% | [10]; [18] -83% and -8% | [11]; at 1.2 µM -9% | [11]; at 3.7 µM -14% | [11]; [17] -46% and -21% | [11]; at 11.0 µM -5% | [11]; at 33.0 µM 9% | [11]; [18] -62% and 22% | [11]; at 100.0 µM 51% | [12]; at 1.2 µM -3% | [12]; at 3.7 µM -3% | [12]; at 11.0 µM 2% | [12]; at 33.0 µM 35% | [13]; at 1.2 µM -5% | [13]; at 3.7 µM 10% | [13]; at 11.0 µM -5% | [13]; at 33.0 µM 30% | [14]; at 1.2 µM 0% | [14]; at 3.7 µM 2% | [14]; at 11.0 µM 10% | [14]; at 33.0 µM 47% | [15]; [17] -122% and -22% | [15]; [18] -79% and 51% | [16]; at 1.2 µM 0% | [16]; at 3.7 µM -1% | [16]; at 11.0 µM 8% | [16]; at 33.0 µM 52%
66.6% (inactive) and 97.2% (active): [6]; at 50.0 µM
15.8% (inactive) and 98% (active): [11]; at 50.0 µM
57.1% (inactive) and 96.2% (active): [8]; at 50.0 µM

Cc1ccc(NCCNCCO)c2c(=O)c3cc(O)ccc3sc12
inactive: [1]; at 1.2 µM -5% | [1]; at 3.7 µM 12% | [1]; at 11.0 µM 30% | [2]; at 1.2 µM 10% | [2]; at 3.7 µM -9% | [2]; at 11.0 µM -5% | [2]; at 33.0 µM -1% | [2]; at 100.0 µM 18% | [3]; at 1.2 µM 12% | [3]; at 3.7 µM 22% | [3]; at 11.0 µM 25% | [3]; at 33.0 µM 36% | [3]; at 100.0 µM 51% | [4]; at 1.2 µM -10% | [4]; at 3.7 µM 1% | [4]; at 11.0 µM -11% | [4]; at 33.0 µM -1% | [5]; at 1.2 µM 4% | [5]; at 3.7 µM 4% | [5]; [17] 49% | [5]; at 11.0 µM 28% | [6]; at 1.2 µM 5% | [6]; at 3.7 µM -13% | [6]; [17] 21% | [6]; at 11.0 µM -11% | [6]; at 33.0 µM -10% | [6]; at 100.0 µM 58% | [7]; at 1.2 µM -18% | [7]; at 3.7 µM -4% | [7]; at 11.0 µM -2% | [7]; at 33.0 µM 0% | [8]; [17] 8% | [9]; at 1.2 µM 6% | [9]; at 3.7 µM 14% | [9]; at 11.0 µM 24% | [9]; at 33.0 µM 23% | [10]; [17] 17% | [11]; at 1.2 µM -24% | [11]; at 3.7 µM 0% | [11]; [17] 18% | [11]; at 11.0 µM 0% | [11]; at 33.0 µM -2% | [12]; at 1.2 µM 10% | [12]; at 3.7 µM 3% | [12]; at 11.0 µM 4% | [12]; at 33.0 µM 63% | [12]; at 100.0 µM 24% | [13]; at 1.2 µM -20% | [13]; at 3.7 µM -8% | [13]; at 11.0 µM -18% | [13]; at 33.0 µM -10% | [14]; at 1.2 µM 15% | [14]; at 3.7 µM 35% | [14]; at 11.0 µM 43% | [14]; at 33.0 µM 48% | [15]; [17] 13% | [16]; at 1.2 µM -35% | [16]; at 3.7 µM -30% | [16]; at 11.0 µM -27% | [16]; at 33.0 µM -5%
active: [1]; at 33.0 µM 90% | [1]; at 100.0 µM 93% | [4]; at 100.0 µM 90% | [5]; at 33.0 µM 93% | [5]; [18] 99% | [5]; at 50.0 µM 80.8% | [5]; at 100.0 µM 95% | [6]; [18] 99% | [6]; at 50.0 µM 71.8% | [7]; at 100.0 µM 97% | [8]; [18] 99% | [8]; at 50.0 µM 89.2% | [9]; at 100.0 µM 96% | [10]; [18] 100% | [10]; at 50.0 µM 88.9% | [11]; [18] 99% | [11]; at 50.0 µM 89.2% | [11]; at 100.0 µM 96% | [13]; at 100.0 µM 93% | [14]; at 100.0 µM 91% | [15]; [18] 99% | [15]; at 50.0 µM 81.7% | [16]; at 100.0 µM 93%

Reference: PubChem BioAssay (NCI)
